High-throughput results: PubChem, The Scripps Research Institute Molecular Screening Center
CHRM1 antagonist = human M1 muscarinic receptor antagonists, primary screen, CHO-K1 cells, Fluo-8 calcium fluorescence, 1536-well | CHO-K1 hM1, ACh EC80 antagonist | inhibition, % at 3 µM | 360,000 compounds, 1.3% hits | AID 588852, 2011;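 active means percent inhibition above its own plate's cutoff, namely the mean of that plate's compound wells plus 3 SD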;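 further: peak over basal fluorescence ratio during 140 s after agonist addition; 0% = ACh EC80 plus DMSO and 100% = DMSO alone without agonist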
Target sequence (P11229 whole entry, looked up): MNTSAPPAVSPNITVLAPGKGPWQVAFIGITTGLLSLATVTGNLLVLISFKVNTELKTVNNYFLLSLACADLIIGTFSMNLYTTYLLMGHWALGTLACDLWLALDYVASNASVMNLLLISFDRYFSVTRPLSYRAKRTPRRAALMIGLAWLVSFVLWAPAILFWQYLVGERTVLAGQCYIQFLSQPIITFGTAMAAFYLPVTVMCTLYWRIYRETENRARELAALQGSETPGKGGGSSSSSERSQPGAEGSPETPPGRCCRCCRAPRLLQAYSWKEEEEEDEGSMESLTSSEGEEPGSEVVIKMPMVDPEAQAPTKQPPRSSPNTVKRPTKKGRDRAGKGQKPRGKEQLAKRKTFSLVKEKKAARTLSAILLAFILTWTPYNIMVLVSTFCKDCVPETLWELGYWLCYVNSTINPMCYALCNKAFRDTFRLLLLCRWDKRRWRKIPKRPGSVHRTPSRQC
M1 ag parental = counter-screen for M1 agonists: effect in parental CHO-K1 cells; Fluo-8 calcium fluorescence; scaled to maximal ATP response, vehicle zero; activation, % at 3 µM; 360,000 compounds, 0.48% hits; in the data active means activation above about 15%;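 further: untransfected CHO-K1 host cells lacking M1 receptor as counterscreen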
M1 PAM parental = nonselective calcium activators in parental CHO-K1 cells, primary screen, counter-screen for M1 PAM project, cell-based, Fluo-8 calcium fluorescence, full deck, 1536-well. ATP EC20; 0% at ATP EC20, 100% at ATP max. activation, % at 3 µM. 360,000 compounds, 0.02% hits. AID 602247, 2012;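 active means activation above the run cutoff, the mean activation of all test compounds plus 3 SD, cut at about 40% in these data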;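 further: peak over basal fluorescence ratio in a 140 s read after ATP addition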
M1 PAM = human M1 muscarinic receptor positive allosteric modulators, primary screen, CHO-K1 cells, Fluo-8 calcium fluorescence, 1536-well | Muscarinic acetylcholine receptor M1 (Homo sapiens), P11229 | activation, % at 3 µM | AID 588819, 2011 | 360,000 compounds, 0.088% hits | CHO-K1 hM1, ACh EC20; 0% = ACh EC20, 100% = maximal ACh; in the data active means activation above about 19%, passing the limit was not always enough
CHRM1 agonist = human M1 muscarinic receptor agonists, primary screen, Fluo-8 calcium fluorescence, CHO-K1 cells, HTS; Muscarinic acetylcholine receptor M1 (Homo sapiens), P11229; CHO-K1 hM1, agonist mode; 0% DMSO, 100% acetylcholine EC100; activation, % at 3 µM; 360,000 compounds, 0.33% hits;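 active means activation above the run's mean compound activation plus 3 SD, cut at about 16% in these data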;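 further: peak over basal fluorescence ratio within a 140 s kinetic read after compound addition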
CHO-K1 Ca antag = M1 antagonist counterscreen hit in parental CHO-K1 cells; inhibition, % at 3 µM; ATP-induced calcium, Fluo-8 fluorescence; 360,000 compounds, 0.6% hits;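 active means inhibition above a per-plate cutoff, the plate's mean sample inhibition plus 3 SD, cut at about 24% in these data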;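 further: 0% = DMSO plus EC80 ATP and 100% = DMSO alone without ATP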
Starred values were filed as active, the others as inactive; . = no result shown. Rows were chosen to be rich in hits. Some 2.3% of all compounds tested hit in one or more screens of this group.

SMILES	CHRM1 antagonist	M1 ag parental	M1 PAM parental	M1 PAM	CHRM1 agonist	CHO-K1 Ca antag
CC[C@H](C)[C@H]1CNC(=O)C(=O)N1CC1CCN(CC2CCC(C)CC2)CC1 (some centres undefined)	-9.5	0.3	23.0	4.1	-10.3	-23.8
COc1ccccc1C(=O)C1CCCN(Cc2cccc3nccnc23)C1 (centres undefined)	44.7*	5.3	-9.6	-19.0	-4.0	-9.8
O=C(c1cc(-c2ccncc2)nc2ccc(Cl)cc12)N1CCN(Cc2ccc3c(c2)OCO3)CC1	22.4	6.5	9.5	-5.5	-1.6	-7.5
O=C(c1cc(C2CCCCN2S(=O)(=O)c2cccs2)on1)N1CCOCC1 (centres undefined)	24.3	1.1	15.1	-19.6	-7.2	0.4
CCCCOC(=O)n1c(=O)oc2ccccc21	0.7	0.0	-3.0	-2.5	-2.3	1.6
CCOC(=O)C1CCN(Cc2ccc(OCc3ccccc3)cc2)CC1	49.3*	1.9	18.7	-29.2	-7.8	-6.6
COc1ccc(NC(=O)CN(C)C(=O)c2cc(-c3ccc(OC)cc3)nc3ccccc23)cc1	29.2*	5.4	-0.3	-10.4	-2.1	-0.3
CCS(=O)c1ccccc1C(=O)OCC(=O)Nc1ccc2ccccc2c1 (centres undefined)	-7.5	11.7	-1.2	-2.9	1.3	-15.3
Oc1ccccc1-c1cc(C(F)(F)C(F)F)[nH]n1	10.5	8.9	1.1	-13.4	3.8	-11.3
CCCCc1ccc(NC(=O)CSc2nc(=O)n(CCN(CC)CC)c3c2CCCC3)cc1	65.6*	3.6	-9.8	-26.5	-7.7	-3.3
CCC(=O)c1ccc(OCc2ccccc2)c(OC)c1	-11.1	0.2	16.7	4.8	-8.8	-14.1
Cc1c(Cl)cccc1NC(=O)CCN1CCC(C(N)=O)CC1	-20.6	0.1	6.1	21.1	-0.4	2.1
COc1ccc(NC(=O)CN(C)CC(=O)Nc2sc3c(c2C#N)CCC3)cc1	33.7*	0.1	-12.6	-4.5	0.6	20.8
COc1ccccc1C(=O)NCC(=O)N1CCN(c2ncccn2)CC1	0.5	2.7	10.4	0.0	-1.6	-17.3
O=C(O)c1cccc(S(=O)(=O)NCC2COc3ccccc3O2)c1 (centres undefined)	-15.4	1.0	14.1	3.5	-0.3	-15.1
CCOC(=O)C1CCCN(C(=O)CCn2nnnc2CN2CCOCC2)C1 (centres undefined)	17.5	0.2	22.6	-13.0	32.2*	1.4
Cc1nc(-c2ccccc2)sc1C(N)=O	-21.2	0.3	22.1	-0.4	-3.2	-15.8
COc1ccc(-n2nc(C(=O)NCC(=O)Nc3cc(OC)c(OC)c(OC)c3)c3ccccc3c2=O)cc1OC	30.4*	8.3	5.6	-11.4	0.1	1.3
CC(C)C[C@@H](COCc1ccc([N+](=O)[O-])cc1)N1CCN(C(=O)c2ccc(C(F)(F)F)cc2)CCC1=O	.	3.6	6.3	.	.	-17.0
C/C(=N\NC(=O)c1ccccc1)c1ccc(-n2ccnc2)cc1	9.7	-0.1	-14.2	-5.6	-5.2	27.9*
CC(=O)c1ccc2c(c1)N(CCCN(C)C)c1ccccc1S2	95.4*	0.6	1.5	-25.5	-6.7	2.6
CC(C)N(C(=O)N1CCN(c2ccnc3cc(Cl)ccc23)CC1)C(C)C	2.8	6.9	10.4	-6.1	-6.1	-8.8
CCN(CC)Cc1cc(CCNC(=O)c2ccc(Cl)cc2)ccc1O	6.4	0.5	19.6	-10.0	-7.4	-6.6
Cc1ccc(Oc2ccc(OCC(=O)Nc3ccncc3)cc2)cc1	40.3*	11.2	-0.2	-20.9	1.5	20.5
Cc1ccccc1S(=O)(=O)N1CCN(c2ccc3c(c2)C2CC3CCN2C(=O)OCc2ccccc2)CC1 (centres undefined)	18.2	0.5	9.4	-10.0	-4.3	8.3
SMILES	CHRM1 antagonist	M1 ag parental	M1 PAM parental	M1 PAM	CHRM1 agonist	CHO-K1 Ca antag
CC(=O)c1cc2ccccc2oc1=O	-7.1	0.2	12.5	7.0	-4.2	-21.1
Cc1cc(C(=O)COC(=O)c2n[nH]c(=O)c3ccccc23)c(C)n1C	28.4*	-0.1	-6.8	-12.3	-1.1	5.8
O=C(c1ccc(-n2c(SCc3cccc(F)c3)nc3ccccc3c2=O)cc1)N1CCOCC1	-4.0	0.3	5.7	3.8	0.4	1.5
CCC(=O)N1CCCc2cc(S(=O)(=O)N3CCN(c4ncccn4)CC3)ccc21	5.1	-0.1	1.3	5.5	0.6	24.2*
Cc1ccc(NC(=O)CNC(=O)Cc2cccc3ccccc23)c(O)c1	-5.8	0.3	19.7	9.7	-1.1	-2.5
O=C(O)c1cccc(S(=O)(=O)Nc2ccccc2N2CCOCC2)c1	54.2*	0.4	-9.6	-8.9	-3.1	-10.4
CC(=O)N/C(=C\c1ccccc1)C(=O)OCc1cccc(S(=O)(=O)N(C)C)c1	2.5	15.5*	-4.9	-5.7	-1.7	-3.2
O=C(NCC(c1ccco1)N1CCc2ccccc21)C(=O)Nc1ccccc1 (centres undefined)	-6.0	-0.3	-18.6	1.6	-3.0	24.5*
COc1cc(C=NN2CCCCC2)cc(OC)c1OC	5.4	0.5	7.0	-8.1	24.9*	0.5
Cc1cc(C)cc(OCc2nnc(SCC(=O)N3CCCCC3)o2)c1	-0.2	1.6	11.1	2.1	-8.7	-13.3
Cc1ccc(C)c(C(=O)NC(C)c2ccc(-n3ccnc3)cc2)c1 (centres undefined)	-10.1	1.2	10.8	9.8	-3.4	2.9
CCN(N=O)c1ccc(C=C2C=Cc3ccccc32)cc1	-2.0	0.5	7.1	-3.9	-2.4	-18.3
CCOc1ccc(NC(=O)COC(=O)CCN2C(=O)C3CC=CCC3C2=O)cc1OCC (centres undefined)	1.5	0.7	17.1	3.0	-2.0	-13.6
CC(C)NC(=O)c1cc(C2CCCCN2S(=O)(=O)c2cccs2)on1 (centres undefined)	29.1	0.3	-11.2	-19.4	-7.7	7.8
COc1ccc(C(=O)C(CN2CCCC2)c2ccccc2)cc1 (centres undefined)	11.1	0.6	22.3	-16.7	-4.7	-6.3
COc1cc(CN2CCN(CCCc3ccccc3)C(CCO)C2)cc(OC)c1O (centres undefined)	-7.3	0.7	11.5	1.4	-7.4	-4.7
Cc1ccc(C(=O)Nc2cccc(C(F)(F)F)c2)cc1NC(=O)c1c[nH]c2cc(C(F)(F)F)ccc2c1=O	-2.6	1.5	21.8	4.4	-3.7	-14.1
O=c1c2sccc2n(Cc2cccc(F)c2)c(=O)n1-c1ccc(F)cc1	-7.7	-0.2	1.7	3.7	-4.8	1.5
